The structures appear in SMILES notation. Screen size: about 310,000 compounds; about 14,000 (4.5%) showed an effect of 50% or more. The effect is printed as a negative number. What follows is part of a selection rich in strong results, with near analogues and random picks from the rest.

52 molecules from PMC4336329 (PLoS ONE, 2015) can be followed below.
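Also: peak tail current of the secondary pulse compared with the same well before compound.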

Sequence of human ether-à-go-go-related gene (hERG) potassium channel (Q12809 whole entry, looked up): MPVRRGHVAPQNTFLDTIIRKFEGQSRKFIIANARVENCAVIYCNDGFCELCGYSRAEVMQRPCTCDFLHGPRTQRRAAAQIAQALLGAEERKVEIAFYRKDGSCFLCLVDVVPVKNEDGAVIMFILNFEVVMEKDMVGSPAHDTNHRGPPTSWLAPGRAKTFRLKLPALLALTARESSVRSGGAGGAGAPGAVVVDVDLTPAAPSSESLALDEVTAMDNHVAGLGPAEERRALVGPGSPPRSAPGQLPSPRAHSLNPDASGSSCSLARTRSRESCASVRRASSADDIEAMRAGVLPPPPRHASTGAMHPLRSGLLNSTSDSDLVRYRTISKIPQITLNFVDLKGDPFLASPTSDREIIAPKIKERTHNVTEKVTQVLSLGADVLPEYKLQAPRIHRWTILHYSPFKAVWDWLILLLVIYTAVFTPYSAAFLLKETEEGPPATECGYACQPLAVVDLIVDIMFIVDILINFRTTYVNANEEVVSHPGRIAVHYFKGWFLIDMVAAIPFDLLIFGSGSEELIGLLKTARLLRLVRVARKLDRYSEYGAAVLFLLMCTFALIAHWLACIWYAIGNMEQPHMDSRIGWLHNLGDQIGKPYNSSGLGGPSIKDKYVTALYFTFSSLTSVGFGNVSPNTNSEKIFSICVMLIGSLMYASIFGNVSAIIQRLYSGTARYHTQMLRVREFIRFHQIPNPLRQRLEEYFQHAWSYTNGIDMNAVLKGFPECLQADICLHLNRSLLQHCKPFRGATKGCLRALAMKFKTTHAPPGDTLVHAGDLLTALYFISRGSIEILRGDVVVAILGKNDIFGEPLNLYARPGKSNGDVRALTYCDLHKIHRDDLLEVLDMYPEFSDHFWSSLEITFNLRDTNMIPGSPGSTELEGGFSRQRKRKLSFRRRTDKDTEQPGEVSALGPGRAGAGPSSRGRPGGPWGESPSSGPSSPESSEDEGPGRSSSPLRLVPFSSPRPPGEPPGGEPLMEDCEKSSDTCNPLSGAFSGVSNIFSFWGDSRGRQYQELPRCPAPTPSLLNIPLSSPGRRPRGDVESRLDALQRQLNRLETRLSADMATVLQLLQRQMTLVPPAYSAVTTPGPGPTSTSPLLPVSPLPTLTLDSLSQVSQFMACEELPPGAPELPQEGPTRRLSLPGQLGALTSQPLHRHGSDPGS

The test has as its target human ether-à-go-go-related gene (hERG) potassium channel (human, UniProt Q12809). Briefly: primary screen, population patch clamp on CHO cells stably expressing hERG; higher = less effect of the substance.
`O=S(=O)(c1ccc(Cl)cc1)N1CCN(Cc2c[nH]c3ccccc23)CC1`: the “hERG current change (%, negative = inhibition) at 10uM” value came out at -18.8%.

On to `O=C(Cn1nnc(N2CCCC2)n1)N/N=C/c1ccc(Cl)cc1`, for which the “hERG current change (%, negative = inhibition) at 10uM” value is 13.1%. As for `CCOC(=O)Cn1c(=N)n(CCOc2ccc(Br)cc2)c2ccccc21.Cl`, the figure is -69.5%. As to `Cc1ccc(C(=O)Nc2ccccn2)cc1S(=O)(=O)N1CCOCC1`, the “hERG current change (%, negative = inhibition) at 10uM” value amounted to -5.72%. As for `Cc1ccc(-c2cc(C(F)F)n3ncc(C(=O)N4CCCc5ccccc54)c3n2)cc1`, the figure is 3.94%; as for `CC(=O)c1ccc2c(c1)C1C(Cl)C(Sc3ccccc3[N+](=O)[O-])CC1C(C(=O)O)N2` (stereo not shown), -20.8%.

With `OCCNc1nc(Nc2ccc(Cl)cc2)nc(N2CCCC2)n1`, the “hERG current change (%, negative = inhibition) at 10uM” value is given as -15.1%. Turning to `O=C(CN(Cc1ccc(Br)cc1)S(=O)(=O)c1ccccc1)NCC1CCCO1` (stereo not shown), the “hERG current change (%, negative = inhibition) at 10uM” value stood at -6.72%. As for `COc1ccc2c(c1)c(CC(=O)Nc1cccc(S(N)(=O)=O)c1)c(C)n2C(=O)c1ccc(Cl)cc1`, the figure is 1.02%; as for `CCC1=NN(C(=O)c2cccnc2)C(O)(C(F)(F)F)C1` (stereo not shown), 3.08%; as for `CCn1cc(C(=O)N2CCOCC2)c(=O)c2cc(S(=O)(=O)N(C)C3CCCCC3)ccc21`, 0.899%. As for `Cc1cc(S(=O)(=O)Nc2ccc3ccccc3c2)c(C)s1`, the figure is -0.508%; as for `COc1ccc2nc(NC(=O)CCc3ccc(OC)c(OC)c3)sc2c1`, 26.2%. For the molecule `C=CCn1c(COc2ccccc2F)nnc1SCC(=O)N1CC(=O)Nc2ccccc21`, the “hERG current change (%, negative = inhibition) at 10uM” value came out at -22.6%. For `CCN1CCN(CC(=O)Nc2sc3c(c2C#N)CCC3)CC1`, the “hERG current change (%, negative = inhibition) at 10uM” value is reported as -18.1%. As for `O=C(c1cc(-c2ccc(Cl)cc2Cl)on1)N1CCOCC1`, the figure is -9.72%; as for `Cc1ccc2ncnc(NCCCN3CCOCC3)c2c1`, -13.6%. Turning to `Cc1ccc(-n2c(SCC(=O)N3CCCC3)nc3c(c2=O)SCC3)cc1`, the “hERG current change (%, negative = inhibition) at 10uM” value was 5.3%. With `COc1cnc(-c2ccccn2)nc1Oc1ccccc1`, the “hERG current change (%, negative = inhibition) at 10uM” value is given as -72.8%.

As for `CCCP(=O)(CC(=O)N(CC)CC)c1ccccc1` (stereo not shown), the “hERG current change (%, negative = inhibition) at 10uM” value was 12%. As for `CCC(O)C1CCN(Cc2cn(Cc3ccccc3)nc2-c2cc3ccccc3o2)CC1` (stereo not shown), the figure is -65.1%; as for `O=C(NNS(=O)(=O)c1ccccc1)C1CCCCC1`, 6.38%. Regarding `O=C(COC(=O)CN1C(=O)C2CCCCC2C1=O)Nc1cc(S(=O)(=O)N2CCOCC2)ccc1Cl` (stereo not shown), the “hERG current change (%, negative = inhibition) at 10uM” value is recorded as -12.6%. As for `Cc1ccccc1-n1ncc2c1CC(C)(C)CC2NC(=O)c1cn[nH]c1C` (stereo not shown), the figure is -6.22%; as for `COCCCNC(=S)N1CCN(C(c2ccccc2)c2ccccc2)CC1`, 5.04%; as for `COc1ccccc1N1CCN(Cc2nc(N)nc(Nc3ccc(C)cc3)n2)CC1`, -50.3%. The value for `O=C(CN(Cc1ccc(Br)cc1)S(=O)(=O)c1ccccc1)NCc1cccnc1` was -17.2%.

In the case of `CCOC(=O)C1=C(COc2ccc(F)cc2Cl)NC(=O)NC1c1cc(C)ccc1C` (stereo not shown), the “hERG current change (%, negative = inhibition) at 10uM” value is 10.6%. On to `O=C(c1cccc(S(=O)(=O)N2CCOCC2)c1)N1CCN(c2ccccc2)CC1`, for which the “hERG current change (%, negative = inhibition) at 10uM” value was -15.7%. The value for `O=C(NCc1ccc(Cl)cc1)C1CCCN(c2ncnc3c2nc2n3CCCCC2)C1` (stereo not shown) was -55.4%. As for `Cc1ccc(C(=O)N2CCCC(CCC(=O)N3CCN(c4ccccn4)CC3)C2)cc1` (stereo not shown), the “hERG current change (%, negative = inhibition) at 10uM” value was -9.9%.

With `CC(C)Cn1c(N)c(C(=O)COC(=O)Cc2cccc(C(F)(F)F)c2)c(=O)n(C)c1=O`, the “hERG current change (%, negative = inhibition) at 10uM” value is listed as -54.5%.

In the case of `COc1ccc(S(=O)(=O)N2CCN(C(C)C(=O)Nc3ccc(C(C)C)cc3)CC2)cc1` (stereo not shown), the “hERG current change (%, negative = inhibition) at 10uM” value is listed as -20.6%.

For the molecule `CCN(CC)CCN(C(=O)c1ccc2c(c1)OCCO2)c1nc2c(Cl)cccc2s1.Cl`, the “hERG current change (%, negative = inhibition) at 10uM” value was -54.7%. The value for `CN1C(=O)C(=Cc2ccc(N3CCCCCC3)o2)C(=O)N(C)C1=S` was 6.46%; that for `COc1ccc(/C(C)=N/Nc2ccc(F)cc2F)c(O)c1` was 6.58%; that for `CCOc1nc(Nc2ccc(OC)cc2)nc(N2CCOCC2)n1` was -4.52%.

`NS(=O)(=O)c1ccc(NC(=O)CN2CCN(S(=O)(=O)/C=C/c3ccccc3)CC2)cc1`: the “hERG current change (%, negative = inhibition) at 10uM” value is on record as -9.04%. The value for `O=C1CCCC(O)=C1N=Nc1c(Cl)cc(Cl)cc1Cl` was 7.14%; that for `CCC1C(=O)CC(c2ccccc2)NC1c1ccccc1` (stereo not shown) was -21.4%; that for `CCn1c(N2CCN(CC(=O)Nc3cccc(C)c3C)CC2)nc2ccccc21` was -63.6%. `Cc1ccc(N2C(=O)N(CC(=O)NC(c3ccccc3)c3ccccc3)C(=O)C2C)cc1` (stereo not shown): the “hERG current change (%, negative = inhibition) at 10uM” value is recorded as -32.6%. Turning to `Cc1cccn2c(=O)c3cc(S(=O)(=O)c4ccc(F)cc4)c(=N)n(Cc4ccco4)c3nc12`, the “hERG current change (%, negative = inhibition) at 10uM” value is given as -34.8%. The value for `O=S(=O)(Nc1cccc2ccccc12)c1cccc2nonc12` was 3.98%; that for `COc1ccccc1COCC(O)CN(Cc1ccco1)Cc1ccccc1O` (stereo not shown) was -27%. The value for `CCOC(=O)N/N=C(\C)c1ccc(Oc2ncccn2)cc1` was 17.1%. With `Cc1cc(OCC(=O)OC(C)(C)C)c2c3c(c(=O)oc2c1)CCC3`, the “hERG current change (%, negative = inhibition) at 10uM” value is given as 5.64%.

`COc1ccc(C(=O)C2CCCN(C3CSCCSC3)C2)c(OC)c1` (stereo not shown): the “hERG current change (%, negative = inhibition) at 10uM” value is -43.6%.

Take `Cc1cc(C(=O)N/N=C/c2cccc([N+](=O)[O-])c2)c(C)n1-c1ccccc1`: the “hERG current change (%, negative = inhibition) at 10uM” value was determined as 8.8%. The value for `CC1CCN(CCCn2c(SCC(=O)NC3CCCC3)nc3ccccc3c2=O)CC1` was -77%; that for `COc1cc(C(CCN2CCCC(C)C2)c2c(OC)cc(OC)c3c(-c4ccccc4)cc(=O)oc23)cc(OC)c1OC` (stereo not shown) was -38.7%; that for `O=C(COc1ccc(-n2cnnn2)cc1)Nc1ccccc1OC(F)F` was 4.44%.
